Reference: the supplement of paper PMC10338343
± gives the standard deviation. Over roughly 3,700 sequences, “pre-steady-state target cleavage rate” has its median near 0.02; the highest 2% begin near 0.23. Shown is part of a subset that was picked to be rich in the highest values.

System: MILI (PIWIL2) piRISC loaded with Kctd7 piRNA (26 nt)
Test: pre-steady-state target cleavage rate (min^-1); MIWI and MILI are mouse PIWI proteins and EfPiwi is from a freshwater sponge; tags in brackets are library labels; higher = faster piRNA-guided slicing of the target
Details: guide: Kctd7 piRNA 5'p-UGUUAAUCUCUCAGAGAAGGUGACAG; auxiliary factor: 500 nM mouse GTSF1
Procedure: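 Cleave-'n-Seq: a library of target RNAs (target site embedded in constant flanks, ACAGCATTCCGCGTTAGTGATATCCG... 5' flank; DNA-blocked outside the site) at 0.1 nM was incubated with 1 nM active mouse MILI or MIWI piRISC (synthetic 5'-monophosphorylated piRNA guide) with or without 500 nM mouse GTSF1 at 33 °C for 1 min to 16 h. Uncleaved targets were sequenced and normalised to non-target controls, and the pooled three trials were fitted to a burst-and-steady-state model to give the pre-steady-state cleavage rate (min^-1; k3 is constrained to at most 1e-4). Sequence is the target site only; target names encode pairing extent (gX:gY) and contiguous / 1-mismatch / 2-mismatch / bulge geometry. Fits with R² ≤ 0 are excluded.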

Sequence | pre-steady-state target cleavage rate
UAGUCUGUCACCUCUCUCUGAGAGAUUAACA | 0.164 ± 0.015
UAGUCUGUCACCUUCUCUGAGAGAUUAAUCA | 0.258 ± 0.041
UAGUGUGUCACCUUCUCUGAGAGAUUAACA [g2:g25:cont:t1A] | 0.216 ± 0.015
UAGUGACAGACCUUCUCUGUGAGAUAAACA | 0.0102 ± 0.0046
UAGUGUGUCACCUUCUCUGAGAGAUAUUCA | 0.143 ± 0.047
UAGUGAGUCUCCUUCACUGAGAGAUUAACA | 0.166 ± 0.016
UAGUGACACACCUUCUCUGAGAGAUUAUGA | 0.0394 ± 0.012
UAGUCUGUCACCUUCUCUGAGAGCUUAACA | 0.148 ± 0.016
UAGUGAGUCACCCUUCUCUGAGAGAUUAACA | 0.19 ± 0.02
UAGUGAGUCACCUUCCUGAGAGAUUAACA | 0.119 ± 0.038
UAGUCUCUCACCUUCUCUGAGAGUUUAACA | 0.183 ± 0.024
UAGUGAGUCACCUUCACUGACAGAUUAACA | 0.0411 ± 0.013
UAGUGACACAGCUUCUCUGUGAGAUUAACA | 0.0271 ± 0.0057
UAGUGACAGACCUUCUCUGAGAGGUUAACA | 0.221 ± 0.058
UAGUGACACACCAACUCUGAGAGAUUAAGA | 0.018 ± 0.0037
UAGUGUGUCACCUUCUGUCAGAGAUUAACA | 0.039 ± 0.0051
UAGUGACAGUCCUUCUCAGAGAGAUUUACA | 0.0138 ± 0.0054
UAGUGUGUCACCUUCUCUGAGAGAUUAAA | 0.234 ± 0.064
UAGUGACACACCUUCUCUGAGAGAAAUACA | 0.0296 ± 0.013
UAGUGACAGUGGAACACUGAGACAUUAACA | < 0.0001
UAGUGUGUCACCUUCUCUGAGAAUUAACA | 0.0848 ± 0.036
UAGUGUGUCACCUUCUCGGAGAGAUUAACA | 0.153 ± 0.017
UAGUGACACAGGAUCUCUGAGAGAUAUUGA | < 0.0001
UAGUGAGUCACCUUCUCAGAGAGAUUUACA | 0.0954 ± 0.024

Sequence | pre-steady-state target cleavage rate
UAGUGACACCACCUUCUCUGAGAGAUUAACA | 0.184 ± 0.017
UAGUGACUCACCUAGUCUGAGAGAUUAACA | 0.0896 ± 0.0089
UAGUCUGUCAGCUUCACUGAGAGAUUAACA | 0.0681 ± 0.0072
UAGUGACACACCUUCAGUGAGAGAUUAACA | 0.0881 ± 0.016
UAGUGACACACCUUCUCUGAGAAAUUAACA | 0.219 ± 0.035
UAGUGACAGUGCUUCUCUGAGAAAUUAACA | 0.00916 ± 0.0047
UAGUGAGUCACCUUCUCUGAGAGACUUAACA | 0.137 ± 0.032
UAGUGUGUCACCUUCCCUGAGAGAUUAACA | 0.301 ± 0.056
UAGUGAGUCCCCUUCUCUGAGAGAUUAACA | 0.214 ± 0.021
UAGUGUGUCACCUUCUCUGAGAGAUAACA | 0.0605 ± 0.02
UAGUCCUGUCACCUUCUCUGAGAGAUUAACA | 0.275 ± 0.026
UAGUCUGUCACCUUCUCUGAGAGAUUAAAA | 0.12 ± 0.031
UAGUGACACACCUUCUCUGAGAGAUUACA | 0.0753 ± 0.023
UAGUGUGUCACCUUCUCUGAGAGAUUAACG [g2:g25:cont:t1G] | 0.267 ± 0.02
UAGUGACACACCUUCUCUGAGAGAUUAACA [g2:g22:cont:t1A] | 0.178 ± 0.01
UAGUGUGUCACCUUCUCCGAGAGAUUAACA | 0.373 ± 0.1
UAGUGAGUCACCUUCUCUGAGAGAUUAAAA | 0.135 ± 0.037
UAGUGAGUCACCUUCUCUGAAGAGAUUAACA | 0.0119 ± 0.0044
UAGUGACUCACCUUCUCUGAGGGAUUAACA | 0.0864 ± 0.011
UAGUGAGUCACCUUGUCUGAGAGAUUUUGA | 0.0161 ± 0.0098
UAGUGACACACCUUCUGAGAGAGAUUAUGA | 0.0134 ± 0.0078
UAGUGUGUCACCUUCUCUGAGAGAUUGAACA | 0.0931 ± 0.017
UAGUGACACUCCUUCUCUGAGUGAUUAACA | 0.00415 ± 0.0032
UAGUGUCAGACCUUCUCUGAGAGAUUAACA | 0.108 ± 0.012

Sequence | pre-steady-state target cleavage rate
UAGUCUGUCACCUUCUCUGAGAAUUAACA | 0.0747 ± 0.031
UAGUGACUCAUCCUUCUCUGAGAGAUUAACA | 0.0582 ± 0.0061
UAGUGACAGUGCUUCUCUGAGAGAUUAUCA | 0.00765 ± 0.0025
UAGUCUGUCACCUCUCUGAGAGAUUAACA | 0.208 ± 0.018
UAGUGAGUCACCUUCUCAGAGAGAUUAACA | 0.173 ± 0.022
UAGUGACUCACCUUCUCUGAGAGCUUAACA | 0.156 ± 0.022
UAGUGAGUCACCUUGCUCUGAGAGAUUAACA | 0.351 ± 0.077
UAGUGAGUCACCUUCUCUGAGAGGUUAACA | 0.142 ± 0.019
UAGUGACAGACCUUGUCUGACAGAUUAACA | 0.0121 ± 0.0036
UAGUCUGUCACCUUCUCUGAGAGUUUAACA | 0.238 ± 0.04
UAGUGAGUCACCUUCUCUGAGAGAUAUAACA | 0.347 ± 0.046
UAGUGACAGACCUACUCUGAGAGAUUUACA | 0.0238 ± 0.0093
UAGUCUGUCACCUUCUCUCUGAGAUUAACA | 0.00967 ± 0.0028
UAGUGUGUCACCUUCUCUCUGAGAUUAACA | 0.0138 ± 0.004
UAGUGAGUCACCUUCUCUGAGAGAUUACA | 0.153 ± 0.033
UAGUGAGGUCACCUUCUCUGAGAGAUUAACA | 0.242 ± 0.016
UAGUGAGUCACCUUCUCUGAGAGAUUCAACA | 0.279 ± 0.054
UAGUGACAGUGCUUCUCUGAGACAUAAACA | < 0.0001
UAGUGAGUCACCUUCUCUGAGAGAUUUUCA | 0.145 ± 0.044
UAGUGACUCACCUUCUCUGAGAGAUGUAACA | 0.172 ± 0.028
UAGUCUGUCACCUUCUCCGAGAGAUUAACA | 0.21 ± 0.038
UAGUCUGUCACCAUCUCUGAGAGAUUUACA | 0.124 ± 0.018
UAGUGAGUCAGCUUCUCUGAGAGAUUAACA | 0.158 ± 0.013
